Source: PubChem BioAssay (NCATS)
Results filed as inconclusive are left out. Activity calls are given as the source filed them. Unless noted, calls come from the whole dose curve; as a rule, active = well fitted curve in the direction sought with a large enough effect; inconclusive = small, poorly fitted or top-dose-only effect, or another doubt; inactive = no such curve, though single readings can be large; an effect the other way counts as inactive or inconclusive.

How the values were obtained:
[1] = target: DNA repair nuclease/redox regulator APEX1 (Homo sapiens) (UniProt P27695); assay: qHTS Validation Assay for Inhibitors of the Human Apurinic/apyrimidinic Endonuclease 1 (APE1) (AID 1705;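 note: TAMRA fluorescence gain over two minutes as APE1 cuts a quenched THF abasic duplex; series mostly up to about 57 µM; % is set by controls: 0 for no effect and ±100 for the full control effect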)
How it was run: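 Fluorogenic double-stranded THF abasic-site substrate (5'-TAMRA/3'-BHQ-2), 50 nM final. Enzyme preincubated with compound 15 min at room temperature, then substrate added. Kinetic fluorescence (ex 525/em 598 nm) read three times at 60 s intervals; activity taken as third-minus-first read difference.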

[2] = Counterscreen for APE1 Inhibitors: Fluorescent Dye Displacement Validation Assay (AID 1707);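 note: plate controls were ThO with dsDNA and no compound for no effect and ThO without dsDNA for full effect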
How it was run: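 Signal: ThO fluorescence (ex 480 nm/em 540 nm) on binding 50 nM dsDNA; displacement by test compound reduces it. Conditions: 250 nM dye, 50 mM Tris-HCl pH7.5, 2 mM MgCl2, 50mM NaCl, 0.01% Tween-20.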

[3] = target: Endonuclease 4 (Escherichia coli (strain K12)) (UniProt P0A6C1); assay: Counterscreen for APE1 Inhibitors: qHTS Validation Assay for Inhibitors of Endonuclease IV (AID 1708); note: % is set by controls: 0 for no effect and ±100 for the full control effect
How it was run: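 Enzyme (2 nM) + compound, 15 min RT; add 50 nM TAMRA/BHQ-2 THF-site dsDNA; kinetic read ex525/em598, 3 reads/60 s; activity = read 3 − read 1. Buffer Tris pH 7.5, 50 mM NaCl, 2 mM MgCl2, DTT, Tween-20.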

[4] = qHTS for differential inhibitors of proliferation of Plasmodium falciparum line Dd2 (AID 1882); details: Potency: Plasmodium falciparum Dd2 proliferation inhibition;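 note: series mostly up to about 29 µM; plate controls were DMSO vehicle for no effect and 0.29 µM artemisinin for full effect; nearly all actives have a fitted effect of over 65% in size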
How it was run: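 SYBR Green DNA fluorescence (ex 485, em 535 nm) after overnight lysis quantifies parasite growth; compound exposure lasted 72 h at 37 C on infected red cells at 2.5% hematocrit, 0.3% parasitemia (final). Artemisinin 0.29 uM and vehicle wells define normalization.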

[5] = qHTS for differential inhibitors of proliferation of Plasmodium falciparum line W2 (AID 1883); details: Potency: Plasmodium falciparum W2 proliferation inhibition;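 note: potency is the fitted concentration of half-maximal effect; parasites grown with compound for 72 h before lysis and staining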
[6] = qHTS Assay for Modulators of Human Peripheral Myelin Protein 22 (PMP22) Expression/Activity (AID 1967; active = well fitted curve in the direction sought with a large enough effect in the signal ratio; the % refers to the signal ratio;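 note: 0% = untreated cells and 100% end not stated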)
How it was run: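 Mouse MSC80 Schwann cells carrying Pmp22 promoter–green click beetle luciferase plus EF-alpha–red luciferase control, dosed 24 h at 37 °C. Dual-filter luminescence, overlap-corrected; %Activity from green/red ratio normalised to untreated cells, concentration-response curves fitted.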

[7] = target: Ferritin light chain (Equus caballus) (UniProt P02791); assay: qHTS Validation Assay for Identification of Novel General Anesthetics (AID 2323); note: series mostly up to about 77 µM; % is set by controls: 0 for no effect and ±100 for the full control effect
How it was run: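 Horse-spleen apoferritin (10 uM) in PBS with 50% saturated 1-aminoanthracene; compounds pin-transferred, 10 min at room temperature. Fluorescence read at 380/535 nm, normalized to free 1-AMA and 1-AMA/apoferritin values; four-parameter Hill fit.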

[8] = target: ATP-dependent DNA helicase Q1 (Homo sapiens) (UniProt P46063); assay: qHTS Validation Assay for Inhibitors of RecQ-Like Dna Helicase 1 (RECQ1) (AID 2353);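 note: plate controls were DMSO vehicle for no effect and enzyme-free control for full effect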
How it was run: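 RECQ1T1 50 nM; forked duplex (20 bp + 30-nt ss tails) 200 nM, ATP 2 mM final; pH 8.0, 2 mM MgCl2, 2.5 ug/ml poly(dI-dC); 15 min compound preincubation; discontinuous kinetic read over 2 h at RT.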

[9] = Validation screen for small molecules that induce DNA re-replication in MCF 10A normal breast cells (AID 463097); note: 0% is about no effect; nearly all actives have a fitted effect of over 60% in size
How it was run: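 MCF 10A cells exposed to compound 48 hr at 37 C, 5% CO2, then Hoechst-stained 40 min. Laser-scanning imaging of nuclear DNA content (405 nm ex, 500-530 nm em); re-replication scored as rise in nuclei with elevated fluorescence intensity.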

[10] = Quantitative high throughput screen for delayed death inhibitors of the malarial parasite plastid, 48 hour incubation (AID 488752); note: % is set by controls: 0 for no effect and ±100 for the full control effect; nearly all actives have a fitted effect of over 65% in size
How it was run: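 First, compound was pinned into RPMI 1640 medium containing 0.5% Albumax. Next, reporter-parasite-infected erythrocytes were added to 2% hematocrit and 0.1% parasitemia. After 48 h at 37 C under 5% CO2, luciferase detection reagent was added and luminescence read.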

[11] = target: M-phase phosphoprotein 8 (Homo sapiens) (UniProt Q99549); assay: qHTS Validation Assay for Inhibitors for MPP8 Chromodomain Interactions with Methylated Histone Tails (AID 488949); note: top concentration of the series differs between compounds; % is set by controls: 0 for no effect and ±100 for the full control effect; nearly all actives have a fitted effect of over 55% in size
How it was run: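 MPP8 (50 nM) was pre-bound to 50 nM biotinylated H3(1-18)K9me3 peptide in PBS pH 7.4 with 0.01% Tween-20. Compounds were then added for 30 min at room temperature, and complex disruption was read by AlphaScreen with streptavidin donor and nickel-chelate acceptor beads.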

[12] = target: Transient receptor potential cation channel subfamily V member 1 (Homo sapiens) (UniProt Q8NER1); assay: HTS Assay for Compounds that Act as Enhancers of the Vanilloid Receptor 1 (AID 488979); note: 0% is about no effect
How it was run: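 TRPV1-expressing cells loaded with Fluo-8 calcium dye; compounds added and calcium influx read kinetically for 3 min (agonist phase), then capsaicin at EC20 added and read 2 min more for enhancement. Fluorescence ex 480/em 520 nm.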

[13] = target: Thyrotropin receptor (Homo sapiens) (UniProt P16473); assay: qHTS Assay for Antagonists of the Thyroid Stimulating Hormone Receptor (AID 488980); note: series mostly up to about 58 µM; 0% is about no effect
How it was run: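 TSHR-transfected HEK293 cells (2000/well) in HEPES-buffered HBSS with 70 uM RO 20-1724 were stimulated with 4 nM TSH (EC80, final) in the presence of compound. cAMP was measured by HTRF competition after lysis and 30 min at RT.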

[14] = target: Thyrotropin-releasing hormone receptor (Homo sapiens) (UniProt P34981); assay: qHTS for Small Molecule Agonists and Allosteric Enhancers of Human TRH Receptor: Validation Screen for Agonists (AID 493127;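 active = calcium activation more than 3 SD above the typical response in the agonist read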;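 note: intracellular calcium rise by fluo-8 fluorescence before TRH EC20 addition; 0% is about no effect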); details: TRH receptor agonist cell assay; at 2 µM; hits give high values
How it was run: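 Compounds are added by online pintool to dye-loaded TRHR cells while fluorescence is recorded every second. A rise in calcium signal during the agonist read marks activation; a later 10 nM TRH addition (EC20) serves the separate enhancer mode.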

[15] = target: Galactokinase (Homo sapiens) (UniProt P51570); assay: qHTS Validation Assay for Inhibitors of Human Galactokinase (GALK) (AID 493189); note: 0% is about no effect
How it was run: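 GALK (5 nM) with 35 uM ATP and 100 uM galactose in HEPES pH 8.0 with MgCl2, NaCl, DTT and BSA. Reaction ran 1 h at room temperature. Residual ATP read by Kinase-Glo Plus luminescence.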

[16] = Validation screen for small molecules that induce DNA re-replication in SW480 colon adenocarcinoma cells (AID 504364); note: 0% is about no effect
How it was run: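 Image-based qHTS: compounds were incubated with SW480 cells for 48 hr, nuclei stained with Hoechst, and per-nucleus fluorescence intensity scanned to flag cells with excess DNA content.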

[17] = target: DNA dC->dU-editing enzyme APOBEC-3G (Homo sapiens) (UniProt Q9HC16); assay: qHTS for inhibitors of Vif-A3G interactions: Validation (AID 588379); note: 0% is about no effect
How it was run: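 Yellow fluorescence (Ex 488, Em 500-530) of Vif-coexpressing HeLa A3G-eYFP cells, scanned by Acumen cytometer, reports blocked A3G degradation. Cells plated at 700/well overnight at 37 deg C before compound addition, then a further overnight compound incubation at 37 deg C.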

[18] = target: Voltage-gated inwardly rectifying potassium channel KCNH2 (Homo sapiens) (UniProt Q12809); assay: qHTS Assay for Small Molecule Inhibitors of the Human hERG Channel Activity (AID 588834);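 note: top concentration of the series differs between compounds; % is set by controls: 0 for no effect and ±100 for the full control effect; lower thallium flux fluorescence means stronger hERG block; nearly all actives have a fitted effect of over 50% in size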
How it was run: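 Thallium serves as surrogate for K+ influx through BacMam-delivered hERG in U2OS cells. Compounds are added for about 10 minutes after dye loading; stimulation buffer then starts flux, monitored kinetically on FDSS.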

[19] = system: Zika virus NS2B-NS3 protease; assay: Primary screen GU AMC qHTS for Zika virus inhibitors (AID 1347154);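 note: 0% = no-inhibitor control and -100% = no-enzyme control; nearly all actives have a fitted effect of over 70% in size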
How it was run: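 Unlinked Zika NS2B hydrophilic domain/NS3 protease domain noncovalent complex (25 nM final) in 10 mM Tris-HCl pH 8.0, 0.01% Tween 20, with AMC peptide substrate. Fluorescence (ex 340, em 450 nm) change over 15 min, room temperature; percent inhibition fitted to 4-parameter Hill equation.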

[20] = Primary qHTS for small molecule stabilizers of the endoplasmic reticulum resident proteome: Secreted ER Calcium Modulated Protein (SERCaMP) assay (AID 1508630); note: % is set by controls: 0 for no effect and ±100 for the full control effect
How it was run: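 The SH-SY5Y reporter protocol was run at 3 concentrations up to 38.3 uM (primary) or 11 concentrations (follow-up): 16 h compound, 100 nM thapsigargin for 4 h, then extracellular luciferase luminescence.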

Sequence of Ferritin light chain (Equus caballus) (P02791 2-175 limits assumed): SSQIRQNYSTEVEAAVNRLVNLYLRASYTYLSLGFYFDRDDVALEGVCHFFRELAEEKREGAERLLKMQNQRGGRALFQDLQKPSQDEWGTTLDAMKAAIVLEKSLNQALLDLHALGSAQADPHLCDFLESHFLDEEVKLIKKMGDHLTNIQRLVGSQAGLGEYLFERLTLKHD
Sequence of DNA repair nuclease/redox regulator APEX1 (Homo sapiens) (P27695 whole entry, looked up): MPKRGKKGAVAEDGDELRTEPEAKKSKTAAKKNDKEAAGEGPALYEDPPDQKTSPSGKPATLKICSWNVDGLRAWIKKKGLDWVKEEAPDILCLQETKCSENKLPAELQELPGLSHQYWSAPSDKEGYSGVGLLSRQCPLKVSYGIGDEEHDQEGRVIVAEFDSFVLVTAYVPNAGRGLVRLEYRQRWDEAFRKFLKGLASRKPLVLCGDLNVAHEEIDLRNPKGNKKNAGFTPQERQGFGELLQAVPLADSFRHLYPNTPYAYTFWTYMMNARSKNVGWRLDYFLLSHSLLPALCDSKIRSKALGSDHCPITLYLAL
Sequence of Thyrotropin-releasing hormone receptor (Homo sapiens) (P34981 whole entry, looked up): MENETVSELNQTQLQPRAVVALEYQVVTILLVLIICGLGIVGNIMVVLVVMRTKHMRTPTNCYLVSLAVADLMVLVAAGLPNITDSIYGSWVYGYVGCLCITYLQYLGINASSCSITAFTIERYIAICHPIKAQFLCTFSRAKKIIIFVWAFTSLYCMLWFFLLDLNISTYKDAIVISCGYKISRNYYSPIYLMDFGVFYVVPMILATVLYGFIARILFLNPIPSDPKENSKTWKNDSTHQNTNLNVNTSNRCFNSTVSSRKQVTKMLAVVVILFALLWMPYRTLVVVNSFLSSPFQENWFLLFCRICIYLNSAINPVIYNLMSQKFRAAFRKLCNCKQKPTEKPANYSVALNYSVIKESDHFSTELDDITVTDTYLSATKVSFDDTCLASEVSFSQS
Sequence of ATP-dependent DNA helicase Q1 (Homo sapiens) (P46063 whole entry, looked up): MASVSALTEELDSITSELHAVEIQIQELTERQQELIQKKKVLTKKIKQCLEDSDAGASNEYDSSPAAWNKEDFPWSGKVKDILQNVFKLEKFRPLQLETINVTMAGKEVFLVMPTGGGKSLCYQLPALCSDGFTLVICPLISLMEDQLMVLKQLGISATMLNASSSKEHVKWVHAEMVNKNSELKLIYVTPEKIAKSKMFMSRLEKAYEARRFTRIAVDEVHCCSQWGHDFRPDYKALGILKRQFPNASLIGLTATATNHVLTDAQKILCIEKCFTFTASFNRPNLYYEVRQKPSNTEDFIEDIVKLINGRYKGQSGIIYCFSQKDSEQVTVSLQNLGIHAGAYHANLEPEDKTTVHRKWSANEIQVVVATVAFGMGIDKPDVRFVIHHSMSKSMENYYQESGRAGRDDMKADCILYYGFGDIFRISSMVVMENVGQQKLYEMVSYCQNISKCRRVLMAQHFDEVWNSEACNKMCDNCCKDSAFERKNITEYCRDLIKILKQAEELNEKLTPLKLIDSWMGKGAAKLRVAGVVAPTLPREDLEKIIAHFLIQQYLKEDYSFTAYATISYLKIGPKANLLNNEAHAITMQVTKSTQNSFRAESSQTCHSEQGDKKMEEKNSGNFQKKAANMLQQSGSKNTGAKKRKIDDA
Sequence of Galactokinase (Homo sapiens) (P51570 whole entry, looked up): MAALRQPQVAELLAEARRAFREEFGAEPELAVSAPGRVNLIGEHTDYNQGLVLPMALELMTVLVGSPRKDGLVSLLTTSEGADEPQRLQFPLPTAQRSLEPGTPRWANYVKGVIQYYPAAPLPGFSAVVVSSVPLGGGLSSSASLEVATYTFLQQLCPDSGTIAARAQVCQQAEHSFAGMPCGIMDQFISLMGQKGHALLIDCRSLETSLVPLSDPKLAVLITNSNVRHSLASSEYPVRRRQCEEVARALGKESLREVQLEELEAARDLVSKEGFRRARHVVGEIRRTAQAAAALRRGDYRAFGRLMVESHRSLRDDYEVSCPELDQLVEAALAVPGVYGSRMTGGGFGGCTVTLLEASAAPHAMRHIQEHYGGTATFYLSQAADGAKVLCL
Sequence of Thyrotropin receptor (Homo sapiens) (P16473 whole entry, looked up): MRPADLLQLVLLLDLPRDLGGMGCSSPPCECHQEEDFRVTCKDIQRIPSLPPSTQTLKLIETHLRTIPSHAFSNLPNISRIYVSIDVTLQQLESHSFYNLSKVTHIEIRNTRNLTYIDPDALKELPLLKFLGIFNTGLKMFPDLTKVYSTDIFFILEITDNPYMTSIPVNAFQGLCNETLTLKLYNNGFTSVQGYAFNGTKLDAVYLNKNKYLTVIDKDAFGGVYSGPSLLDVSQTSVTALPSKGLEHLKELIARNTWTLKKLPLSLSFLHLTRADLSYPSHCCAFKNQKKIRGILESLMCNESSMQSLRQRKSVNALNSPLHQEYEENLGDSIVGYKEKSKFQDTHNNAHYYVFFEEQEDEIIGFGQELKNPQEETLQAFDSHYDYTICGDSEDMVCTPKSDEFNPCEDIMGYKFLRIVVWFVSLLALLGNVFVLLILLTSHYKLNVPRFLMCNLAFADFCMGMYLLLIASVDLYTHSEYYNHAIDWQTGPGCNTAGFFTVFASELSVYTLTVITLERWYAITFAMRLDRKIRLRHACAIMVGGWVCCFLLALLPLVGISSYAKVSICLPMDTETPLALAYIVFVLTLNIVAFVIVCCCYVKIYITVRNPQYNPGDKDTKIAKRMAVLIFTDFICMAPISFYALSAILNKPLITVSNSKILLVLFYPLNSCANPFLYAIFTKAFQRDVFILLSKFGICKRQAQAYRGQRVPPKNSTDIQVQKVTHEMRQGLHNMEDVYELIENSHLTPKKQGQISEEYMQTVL
Sequence of M-phase phosphoprotein 8 (Homo sapiens) (Q99549 whole entry, looked up): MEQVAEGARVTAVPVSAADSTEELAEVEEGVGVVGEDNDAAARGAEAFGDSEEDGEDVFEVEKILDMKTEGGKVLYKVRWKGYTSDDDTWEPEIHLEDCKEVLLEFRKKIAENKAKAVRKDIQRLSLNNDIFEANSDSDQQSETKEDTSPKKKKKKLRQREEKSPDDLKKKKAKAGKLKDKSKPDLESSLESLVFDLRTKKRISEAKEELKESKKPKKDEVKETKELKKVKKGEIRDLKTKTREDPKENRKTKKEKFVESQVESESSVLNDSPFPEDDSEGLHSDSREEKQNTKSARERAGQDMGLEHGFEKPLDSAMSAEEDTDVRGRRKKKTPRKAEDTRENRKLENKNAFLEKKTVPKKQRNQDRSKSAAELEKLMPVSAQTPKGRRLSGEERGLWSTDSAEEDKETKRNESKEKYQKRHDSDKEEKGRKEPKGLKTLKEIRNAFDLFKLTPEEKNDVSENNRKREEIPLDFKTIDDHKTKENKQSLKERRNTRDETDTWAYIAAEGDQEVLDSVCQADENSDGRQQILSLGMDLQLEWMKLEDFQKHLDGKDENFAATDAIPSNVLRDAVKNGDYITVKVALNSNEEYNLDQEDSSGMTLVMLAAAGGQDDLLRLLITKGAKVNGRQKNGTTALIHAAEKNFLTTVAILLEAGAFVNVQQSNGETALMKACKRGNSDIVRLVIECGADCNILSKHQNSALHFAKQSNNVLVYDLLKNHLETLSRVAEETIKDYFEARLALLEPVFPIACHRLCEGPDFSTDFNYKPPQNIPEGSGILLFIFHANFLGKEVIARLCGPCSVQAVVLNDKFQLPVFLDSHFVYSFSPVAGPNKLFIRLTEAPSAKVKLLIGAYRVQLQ
Sequence of DNA dC->dU-editing enzyme APOBEC-3G (Homo sapiens) (Q9HC16 whole entry, looked up): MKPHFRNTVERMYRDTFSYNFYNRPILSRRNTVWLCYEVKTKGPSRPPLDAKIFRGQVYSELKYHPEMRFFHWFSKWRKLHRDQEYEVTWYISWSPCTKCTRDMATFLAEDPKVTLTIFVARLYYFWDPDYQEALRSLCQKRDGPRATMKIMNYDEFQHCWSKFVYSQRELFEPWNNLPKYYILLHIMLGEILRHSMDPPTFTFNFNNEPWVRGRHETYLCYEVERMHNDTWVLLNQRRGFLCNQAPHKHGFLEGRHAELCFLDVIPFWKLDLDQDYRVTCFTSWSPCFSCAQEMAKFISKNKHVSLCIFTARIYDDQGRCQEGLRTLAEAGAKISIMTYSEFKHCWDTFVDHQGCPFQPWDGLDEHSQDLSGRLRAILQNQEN
Sequence of Transient receptor potential cation channel subfamily V member 1 (Homo sapiens) (Q8NER1 whole entry, looked up): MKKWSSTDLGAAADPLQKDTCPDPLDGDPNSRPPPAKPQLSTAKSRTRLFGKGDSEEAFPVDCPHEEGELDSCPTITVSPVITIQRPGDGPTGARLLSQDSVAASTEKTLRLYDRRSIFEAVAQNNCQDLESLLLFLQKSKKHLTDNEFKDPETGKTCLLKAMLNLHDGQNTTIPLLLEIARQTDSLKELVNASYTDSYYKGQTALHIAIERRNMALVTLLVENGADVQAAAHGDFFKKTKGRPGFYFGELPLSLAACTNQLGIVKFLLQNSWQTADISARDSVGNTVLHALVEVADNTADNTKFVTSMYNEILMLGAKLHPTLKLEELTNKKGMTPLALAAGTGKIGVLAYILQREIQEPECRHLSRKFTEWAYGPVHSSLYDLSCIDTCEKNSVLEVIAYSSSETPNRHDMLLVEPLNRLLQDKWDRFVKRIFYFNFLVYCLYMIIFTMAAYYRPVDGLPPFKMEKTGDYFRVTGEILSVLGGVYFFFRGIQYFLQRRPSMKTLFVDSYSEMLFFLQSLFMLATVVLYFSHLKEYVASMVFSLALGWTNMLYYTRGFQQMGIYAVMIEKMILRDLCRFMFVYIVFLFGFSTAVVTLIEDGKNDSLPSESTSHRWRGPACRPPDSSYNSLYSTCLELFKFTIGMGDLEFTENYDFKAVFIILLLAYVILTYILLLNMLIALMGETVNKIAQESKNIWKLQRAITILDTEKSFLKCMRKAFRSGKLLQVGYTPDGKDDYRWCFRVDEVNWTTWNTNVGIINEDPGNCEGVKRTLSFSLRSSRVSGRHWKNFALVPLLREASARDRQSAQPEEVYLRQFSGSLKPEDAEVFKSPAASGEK

CP(=O)(O)CCCN
inactive: Potency [1] | Potency [2] | outcome [3] | Potency [4] | outcome [6] | outcome [7] | Potency [8] | Potency [9] | Potency [10] | Potency [11] | outcome [12] | outcome [13] | activation [14] 1.06% | outcome [15] | Potency [16] | Potency [17] | Potency [18] | Potency [19] | Potency [20]
active: Potency [5] 2.82 µM
